Results published in PubChem BioAssay AID1159580 (chemical genetic matrix, 2015).
About 2,000 (36%) of roughly 5,500 compounds were called active. Roughly 18% stayed inconclusive and do not appear here. Rule as the data show it: active = normalized growth mostly below about 0.91 (no sharp cut-off); inconclusive = no clear call, values can overlap the other calls; inactive = mostly above about 0.92. Some of the results follow.

Test: chemical genetic growth profiling, strain panel (AID 1159580);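 also: tested at 20 µM; growth read once vehicle control cultures reached saturation at 30 °C; 1 = growth at the plate median or of vehicle wells; lower values mean less growth of the strain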
Conditions: S. cerevisiae deletion strains, growth OD
[1] = locus YHR079C, strain IRE1, active compounds read low
[2] = locus YJL095W, strain BCK1, active compounds read low
[3] = locus YJR066W, strain TOR1, active compounds read low
[4] = locus YLR113W, strain HOG1, active compounds read low
[5] = locus YNL183C, strain NPR1, active compounds read low
[6] = locus YOR231W, strain MKK1, active compounds read low
[7] = locus YPL256C, strain CLN2, active compounds read low
[8] = locus YAR019C, strain CDC15, active compounds read low
[9] = locus YBL105C, strain PKC1, active compounds read low
[10] = locus YBR135W, strain CKS1, active compounds read low
[11] = locus YBR136W, strain MEC1, active compounds read low
[12] = locus YBR160W, strain CDC28, active compounds read low
[13] = locus YDL017W, strain CDC7, active compounds read low
[14] = locus YDL028C, strain MPS1, active compounds read low
[15] = locus YDL101C, strain DUN1, active compounds read low
[16] = locus YDL108W, strain KIN28, active compounds read low
[17] = locus YDL132W, strain cdc53, active compounds read low
[18] = locus YDL214C, strain PRR2, active compounds read low
[19] = locus YDR052C, strain DBF4, active compounds read low
[20] = locus YDR054C, strain cdc34, active compounds read low
[21] = locus YDR226W, strain ADK1, active compounds read low
[22] = locus YDR477W, strain SNF1, active compounds read low
[23] = locus YER123W, strain YCK3, active compounds read low
[24] = locus YER133W, strain GLC7, active compounds read low
[25] = locus YFL009W, strain cdc4, active compounds read low
[26] = locus YFL029C, strain CAK1, active compounds read low
[27] = locus YFR003C, strain YPI1, active compounds read low
[28] = locus YFR019W, strain FAB1, active compounds read low
[29] = locus YFR028C, strain CDC14, active compounds read low
[30] = locus YGR040W, strain KSS1, active compounds read low
[31] = locus YGR052W, strain FMP48, active compounds read low
[32] = locus YGR092W, strain DBF2, active compounds read low
[33] = locus YHR030C, strain SLT2, active compounds read low
[34] = locus YHR082C, strain KSP1, active compounds read low
[35] = locus YHR205W, strain SCH9, active compounds read low
[36] = locus YIL147C, strain SLN1, active compounds read low
[37] = locus YJL128C, strain PBS2, active compounds read low
[38] = locus YJL157C, strain FAR1, active compounds read low
[39] = locus YJR016C, strain ILV3, active compounds read low
[40] = locus YJR066W, strain TOR1 (second series), active compounds read low
[41] = locus YKL048C, strain ELM1, active compounds read low
[42] = locus YKL067W, strain YNK1, active compounds read low
[43] = locus YKL101W, strain HSL1, active compounds read low
[44] = locus YKL193C, strain SDS22, active compounds read low
[45] = locus YKL203C, strain TOR2, active compounds read low
[46] = locus YLR133W, strain CKI1, active compounds read low
[47] = locus YLR403W, strain SFP1, active compounds read low
[48] = locus YML070W, strain DAK1, active compounds read low
[49] = locus YMR001C, strain CDC5, active compounds read low
[50] = locus YMR205C, strain PFK2 (second series), active compounds read low
[51] = locus YMR277W, strain FCP1, active compounds read low
[52] = locus YNL006W, strain LST8, active compounds read low
[53] = locus YNL020C, strain ARK1, active compounds read low
[54] = locus YNL161W, strain CBK1, active compounds read low
[55] = locus YNL207W, strain RIO2, active compounds read low
[56] = locus YNL222W, strain SSU72, active compounds read low
[57] = locus YNL307C, strain MCK1 (second series), active compounds read low
[58] = locus YOL078W, strain AVO1, active compounds read low
[59] = locus YOL136C, strain PFK27, active compounds read low
[60] = locus YOR061W, strain CKA2, active compounds read low
[61] = locus YOR119C, strain RIO1, active compounds read low
[62] = locus YOR329C, strain SCD5, active compounds read low
[63] = locus YPL031C, strain PHO85, active compounds read low
[64] = locus YPL153C, strain RAD53, active compounds read low
[65] = locus YPL204W, strain HRR25, active compounds read low
[66] = locus YPL209C, strain IPL1, active compounds read low
[67] = locus YPR025C, strain CCL1, active compounds read low
[68] = locus YPR106W, strain ISR1, active compounds read low
[69] = locus YPR111W, strain DBF20, active compounds read low
[70] = strain NNK1, active compounds read low
[71] = strain TSCII, active compounds read low

Measured: normalized growth

Cc1ncc([N+](=O)[O-])n1CC(O)CCl (stereo not given)
inactive: [1] 0.977 | [2] 0.965 | [3] 0.956 | [4] 0.978 | [5] 0.922 | [6] 0.97 | [7] 0.933

COc1ccc(-c2cn3cc(C)ccc3n2)cc1
inactive: [8] 0.98 | [9] 0.975 | [10] 0.97 | [11] 0.978 | [12] 0.971 | [13] 0.987 | [14] 0.986 | [15] 0.984 | [16] 0.983 | [17] 0.977 | [18] 0.97 | [19] 0.985 | [20] 0.973 | [21] 0.982 | [22] 0.975 | [23] 0.953 | [24] 0.981 | [25] 0.98 | [26] 0.973 | [27] 0.98 | [28] 0.981 | [29] 0.975 | [30] 0.966 | [31] 1.07 | [32] 0.937 | [33] 1.01 | [1] 1.02 | [34] 1.04 | [35] 0.963 | [36] 0.983 | [2] 1.02 | [37] 0.943 | [38] 0.968 | [39] 0.979 | [40] 0.995 | [3] 1.06 | [41] 0.957 | [42] 0.976 | [43] 0.961 | [44] 0.978 | [45] 1.05 | [4] 0.923 | [46] 0.956 | [47] 0.96 | [48] 0.956 | [49] 0.977 | [50] 0.973 | [51] 0.979 | [52] 0.995 | [53] 0.963 | [54] 0.971 | [5] 1.02 | [55] 0.977 | [56] 0.975 | [57] 0.953 | [58] 0.978 | [59] 0.969 | [60] 0.973 | [61] 1.03 | [6] 0.959 | [62] 0.982 | [63] 0.979 | [64] 0.986 | [65] 0.992 | [66] 0.962 | [7] 0.96 | [67] 0.978 | [68] 0.971 | [69] 0.954 | [70] 0.978 | [71] 0.972

COc1ccc(-c2csc(-c3cccnc3)n2)cc1
inactive: [8] 0.96 | [9] 0.966 | [10] 0.957 | [11] 0.958 | [12] 0.963 | [13] 0.961 | [14] 0.965 | [15] 0.951 | [16] 0.958 | [17] 0.961 | [18] 0.909 | [19] 0.973 | [20] 0.945 | [21] 0.946 | [22] 0.894 | [23] 0.847 | [24] 0.888 | [25] 0.954 | [26] 0.949 | [27] 0.947 | [28] 0.86 | [29] 0.949 | [30] 0.858 | [31] 0.993 | [32] 0.828 | [1] 0.889 | [34] 0.954 | [35] 0.955 | [36] 0.961 | [2] 0.884 | [37] 0.966 | [38] 0.914 | [39] 0.955 | [40] 0.857 | [3] 0.891 | [41] 0.958 | [42] 0.912 | [43] 0.928 | [44] 0.948 | [45] 0.904 | [4] 1.01 | [46] 0.915 | [47] 0.877 | [48] 0.912 | [49] 0.959 | [50] 0.907 | [51] 0.95 | [52] 0.968 | [53] 0.903 | [54] 0.963 | [5] 0.882 | [55] 0.949 | [56] 0.953 | [57] 0.888 | [58] 0.948 | [59] 0.915 | [60] 0.929 | [61] 0.948 | [6] 0.906 | [62] 0.957 | [63] 0.876 | [64] 0.883 | [65] 0.852 | [66] 0.963 | [7] 0.901 | [67] 0.958 | [68] 0.958 | [69] 0.956 | [70] 0.957 | [71] 0.952
active: [33] 0.849

Clc1ccccc1-c1csc(-c2ccncc2)n1
inactive: [8] 0.962 | [9] 0.966 | [10] 0.964 | [11] 0.968 | [12] 0.962 | [13] 0.964 | [14] 0.966 | [15] 0.963 | [16] 0.965 | [17] 0.966 | [18] 0.971 | [19] 0.977 | [20] 0.922 | [21] 0.966 | [22] 0.937 | [23] 0.895 | [24] 0.945 | [25] 0.942 | [26] 0.964 | [27] 0.964 | [28] 0.961 | [29] 0.96 | [30] 0.951 | [31] 1.02 | [32] 0.85 | [33] 0.946 | [1] 0.923 | [34] 1.12 | [35] 1.03 | [36] 0.962 | [2] 0.829 | [37] 0.933 | [38] 0.93 | [39] 0.964 | [40] 0.94 | [3] 1.02 | [41] 0.99 | [42] 0.974 | [43] 0.987 | [44] 0.949 | [45] 0.992 | [4] 0.969 | [46] 0.979 | [47] 0.927 | [48] 0.977 | [49] 0.963 | [50] 0.972 | [51] 0.963 | [52] 0.97 | [53] 0.965 | [54] 0.96 | [5] 1.07 | [55] 0.962 | [56] 0.965 | [57] 0.971 | [58] 0.957 | [59] 0.97 | [60] 0.99 | [61] 0.981 | [6] 0.988 | [62] 0.964 | [63] 0.918 | [64] 0.925 | [65] 0.93 | [66] 0.965 | [7] 1.03 | [67] 0.968 | [68] 0.965 | [69] 0.97 | [70] 0.97 | [71] 0.951
